# In ChEMBL document CHEMBL1961873, “Compounds: GSK PKIS; Assays: Nanosyn kinase panel” (2012):
# Experiments:
# [1] = target: T1, Serine/threonine-protein kinase D2 (Homo sapiens) (UniProt Q9BZL6); details: at 1 µM;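 further: mean value of PRKD2 inhibition, from the GSK PKIS screening panel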
# T1 sequence (whole entry): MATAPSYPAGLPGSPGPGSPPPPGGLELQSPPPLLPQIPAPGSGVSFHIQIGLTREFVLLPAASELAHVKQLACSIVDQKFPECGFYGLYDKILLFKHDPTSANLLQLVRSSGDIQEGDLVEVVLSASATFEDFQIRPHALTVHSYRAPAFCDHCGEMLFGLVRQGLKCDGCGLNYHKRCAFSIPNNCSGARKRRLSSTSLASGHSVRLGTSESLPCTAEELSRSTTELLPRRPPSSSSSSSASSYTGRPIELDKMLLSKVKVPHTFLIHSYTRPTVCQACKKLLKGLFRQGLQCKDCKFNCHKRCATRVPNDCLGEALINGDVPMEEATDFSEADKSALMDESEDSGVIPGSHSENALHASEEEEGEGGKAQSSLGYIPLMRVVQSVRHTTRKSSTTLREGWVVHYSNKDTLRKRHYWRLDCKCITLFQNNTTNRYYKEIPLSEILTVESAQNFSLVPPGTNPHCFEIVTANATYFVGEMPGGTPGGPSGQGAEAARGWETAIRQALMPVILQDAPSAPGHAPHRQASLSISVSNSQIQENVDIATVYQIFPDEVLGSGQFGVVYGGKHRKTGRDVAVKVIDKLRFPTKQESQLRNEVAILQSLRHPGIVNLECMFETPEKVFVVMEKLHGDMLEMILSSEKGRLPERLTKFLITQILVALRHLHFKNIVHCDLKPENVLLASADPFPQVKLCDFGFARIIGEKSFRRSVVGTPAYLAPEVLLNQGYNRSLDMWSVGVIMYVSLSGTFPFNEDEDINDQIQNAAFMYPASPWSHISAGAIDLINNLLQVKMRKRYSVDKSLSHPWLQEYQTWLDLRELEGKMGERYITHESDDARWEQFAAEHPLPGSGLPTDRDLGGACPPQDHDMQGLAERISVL
# [2] = target: T2, Serine/threonine-protein kinase D3 (Homo sapiens) (UniProt O94806); details: at 0.1 µM
# T2 sequence (whole entry): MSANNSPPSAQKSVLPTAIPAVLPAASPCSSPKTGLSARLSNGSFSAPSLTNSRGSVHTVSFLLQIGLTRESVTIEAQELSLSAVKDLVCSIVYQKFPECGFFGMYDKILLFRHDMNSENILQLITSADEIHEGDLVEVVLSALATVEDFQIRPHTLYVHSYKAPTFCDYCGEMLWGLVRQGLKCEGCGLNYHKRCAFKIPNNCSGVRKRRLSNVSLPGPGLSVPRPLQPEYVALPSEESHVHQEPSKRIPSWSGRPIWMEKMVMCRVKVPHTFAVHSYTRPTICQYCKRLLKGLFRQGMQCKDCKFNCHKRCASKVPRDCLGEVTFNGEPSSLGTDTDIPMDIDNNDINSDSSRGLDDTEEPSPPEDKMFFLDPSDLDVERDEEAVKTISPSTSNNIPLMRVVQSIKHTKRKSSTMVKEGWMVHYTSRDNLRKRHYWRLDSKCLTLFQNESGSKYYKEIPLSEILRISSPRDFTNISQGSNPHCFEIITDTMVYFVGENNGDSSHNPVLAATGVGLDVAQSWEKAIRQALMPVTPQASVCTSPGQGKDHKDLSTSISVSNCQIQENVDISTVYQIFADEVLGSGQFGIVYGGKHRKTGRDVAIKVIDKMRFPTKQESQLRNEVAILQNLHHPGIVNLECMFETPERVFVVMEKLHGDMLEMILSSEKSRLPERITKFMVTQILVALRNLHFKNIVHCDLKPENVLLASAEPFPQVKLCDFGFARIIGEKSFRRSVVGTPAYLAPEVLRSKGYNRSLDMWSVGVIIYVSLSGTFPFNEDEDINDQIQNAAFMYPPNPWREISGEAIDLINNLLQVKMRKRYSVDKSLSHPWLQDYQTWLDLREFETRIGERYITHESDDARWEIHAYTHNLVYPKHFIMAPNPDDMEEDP
# [3] = target: T2, Serine/threonine-protein kinase D3 (Homo sapiens); details: at 1 µM
# [4] = target: T3, cGMP-dependent protein kinase 1 (Homo sapiens) (UniProt Q13976); details: at 0.1 µM
# T3 sequence (whole entry): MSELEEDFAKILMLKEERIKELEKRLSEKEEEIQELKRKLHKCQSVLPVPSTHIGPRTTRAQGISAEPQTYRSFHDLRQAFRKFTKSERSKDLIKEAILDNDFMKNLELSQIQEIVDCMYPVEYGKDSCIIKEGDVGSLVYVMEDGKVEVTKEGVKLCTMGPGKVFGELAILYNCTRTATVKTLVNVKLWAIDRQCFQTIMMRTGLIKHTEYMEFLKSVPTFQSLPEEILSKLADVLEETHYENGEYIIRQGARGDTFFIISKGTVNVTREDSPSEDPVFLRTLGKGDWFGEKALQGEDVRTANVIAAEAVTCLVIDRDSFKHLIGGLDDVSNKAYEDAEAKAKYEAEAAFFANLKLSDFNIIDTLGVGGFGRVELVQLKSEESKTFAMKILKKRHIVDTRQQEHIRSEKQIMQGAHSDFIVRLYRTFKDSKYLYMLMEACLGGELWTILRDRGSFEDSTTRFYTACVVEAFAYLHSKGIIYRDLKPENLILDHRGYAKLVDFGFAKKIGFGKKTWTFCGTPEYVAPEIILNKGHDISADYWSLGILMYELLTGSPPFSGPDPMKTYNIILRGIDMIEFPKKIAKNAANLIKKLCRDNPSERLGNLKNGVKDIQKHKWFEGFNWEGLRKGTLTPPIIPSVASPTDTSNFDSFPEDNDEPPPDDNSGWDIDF
# [5] = target: T3, cGMP-dependent protein kinase 1 (Homo sapiens); details: at 1 µM
# [6] = target: T4, cGMP-dependent protein kinase 2 (Homo sapiens) (UniProt Q13237); details: at 0.1 µM
# T4 sequence (whole entry): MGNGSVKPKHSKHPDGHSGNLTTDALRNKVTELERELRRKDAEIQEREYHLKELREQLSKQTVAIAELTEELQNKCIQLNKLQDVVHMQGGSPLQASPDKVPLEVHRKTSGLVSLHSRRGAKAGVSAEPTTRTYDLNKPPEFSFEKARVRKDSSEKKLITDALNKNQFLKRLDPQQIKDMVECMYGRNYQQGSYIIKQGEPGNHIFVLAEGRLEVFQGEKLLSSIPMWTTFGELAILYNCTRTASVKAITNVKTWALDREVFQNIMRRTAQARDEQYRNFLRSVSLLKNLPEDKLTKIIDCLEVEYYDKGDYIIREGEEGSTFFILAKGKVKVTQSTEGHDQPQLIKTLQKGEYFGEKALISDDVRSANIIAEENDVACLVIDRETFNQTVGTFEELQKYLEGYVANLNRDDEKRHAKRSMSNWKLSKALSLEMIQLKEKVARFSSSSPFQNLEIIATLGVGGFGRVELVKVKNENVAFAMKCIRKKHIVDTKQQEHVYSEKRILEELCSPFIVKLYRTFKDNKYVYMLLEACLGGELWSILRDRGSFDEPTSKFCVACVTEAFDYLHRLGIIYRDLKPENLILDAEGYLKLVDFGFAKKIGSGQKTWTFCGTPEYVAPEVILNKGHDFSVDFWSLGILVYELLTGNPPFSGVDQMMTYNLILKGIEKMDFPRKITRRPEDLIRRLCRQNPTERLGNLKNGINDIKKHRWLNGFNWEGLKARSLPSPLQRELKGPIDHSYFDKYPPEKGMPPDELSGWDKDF
# [7] = target: T4, cGMP-dependent protein kinase 2 (Homo sapiens); details: at 1 µM
# [8] = target: T5, cAMP-dependent protein kinase catalytic subunit PRKX (Homo sapiens) (UniProt P51817); details: at 0.1 µM
# T5 sequence (whole entry): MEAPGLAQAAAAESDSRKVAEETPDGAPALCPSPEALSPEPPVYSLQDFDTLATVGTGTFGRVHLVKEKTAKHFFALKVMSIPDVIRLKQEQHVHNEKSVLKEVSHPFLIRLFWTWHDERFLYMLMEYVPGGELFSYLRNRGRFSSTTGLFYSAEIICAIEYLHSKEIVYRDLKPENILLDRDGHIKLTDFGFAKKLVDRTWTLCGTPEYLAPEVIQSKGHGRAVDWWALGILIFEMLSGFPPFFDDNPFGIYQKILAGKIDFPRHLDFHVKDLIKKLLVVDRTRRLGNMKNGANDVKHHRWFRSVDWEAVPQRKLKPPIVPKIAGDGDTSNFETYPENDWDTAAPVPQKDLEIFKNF
# [9] = target: T5, cAMP-dependent protein kinase catalytic subunit PRKX (Homo sapiens); details: at 1 µM
# [10] = target: Rho-associated protein kinase 1 (Homo sapiens) (UniProt Q13464); details: at 0.1 µM;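 further: values are mean percent inhibition of ROCK1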
# Chain of Rho-associated protein kinase 1 (Homo sapiens) (Q13464 2-1354 limits assumed): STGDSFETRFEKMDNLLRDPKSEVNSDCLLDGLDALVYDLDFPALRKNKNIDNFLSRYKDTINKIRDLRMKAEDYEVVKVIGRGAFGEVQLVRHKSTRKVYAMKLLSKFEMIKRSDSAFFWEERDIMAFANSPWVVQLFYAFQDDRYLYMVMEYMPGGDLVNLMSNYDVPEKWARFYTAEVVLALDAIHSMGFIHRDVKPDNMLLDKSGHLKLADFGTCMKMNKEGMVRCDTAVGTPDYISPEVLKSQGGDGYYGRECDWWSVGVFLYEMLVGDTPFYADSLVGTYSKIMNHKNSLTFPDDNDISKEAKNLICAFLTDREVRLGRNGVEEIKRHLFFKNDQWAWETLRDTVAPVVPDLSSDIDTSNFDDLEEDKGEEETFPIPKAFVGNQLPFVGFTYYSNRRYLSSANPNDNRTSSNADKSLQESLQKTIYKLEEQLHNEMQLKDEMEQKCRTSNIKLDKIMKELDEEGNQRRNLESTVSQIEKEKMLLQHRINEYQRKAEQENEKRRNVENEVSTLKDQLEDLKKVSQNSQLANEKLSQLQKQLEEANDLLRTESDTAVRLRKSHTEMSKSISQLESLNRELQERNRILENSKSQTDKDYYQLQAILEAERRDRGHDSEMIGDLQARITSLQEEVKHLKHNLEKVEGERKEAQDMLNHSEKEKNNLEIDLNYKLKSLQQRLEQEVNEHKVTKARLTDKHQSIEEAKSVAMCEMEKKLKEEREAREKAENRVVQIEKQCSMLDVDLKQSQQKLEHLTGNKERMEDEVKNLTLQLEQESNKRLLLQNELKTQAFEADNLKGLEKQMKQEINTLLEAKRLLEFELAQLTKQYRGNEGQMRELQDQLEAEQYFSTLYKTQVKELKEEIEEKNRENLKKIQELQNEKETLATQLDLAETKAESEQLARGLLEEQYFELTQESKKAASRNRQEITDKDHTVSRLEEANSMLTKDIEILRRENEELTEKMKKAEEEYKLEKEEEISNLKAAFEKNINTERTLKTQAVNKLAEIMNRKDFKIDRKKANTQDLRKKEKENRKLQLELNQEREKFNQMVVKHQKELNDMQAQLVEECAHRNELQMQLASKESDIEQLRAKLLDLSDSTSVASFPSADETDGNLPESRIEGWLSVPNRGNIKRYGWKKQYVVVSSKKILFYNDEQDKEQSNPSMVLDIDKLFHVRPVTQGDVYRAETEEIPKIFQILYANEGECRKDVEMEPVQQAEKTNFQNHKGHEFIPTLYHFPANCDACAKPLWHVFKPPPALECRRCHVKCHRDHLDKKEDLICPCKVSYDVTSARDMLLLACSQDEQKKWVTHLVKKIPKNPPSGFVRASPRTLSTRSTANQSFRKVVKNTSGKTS
SMILES,inhibition [1],inhibition [2],inhibition [3],inhibition [4],inhibition [5],inhibition [6],inhibition [7],inhibition [8],inhibition [9],inhibition [10]
NC(=O)c1sc(-n2cnc3ccc(C(F)(F)F)cc32)cc1OCc1ccccc1Br,4.08%,4.03%,3.94%,3.55%,8.39%,2.01%,5.42%,3.81%,8.33%,0.45%
c1ccc(COc2ccc(Nc3ncnc4ccc(-c5ccco5)cc34)cc2)cc1,2.58%,1.12%,1.43%,-0.44%,0.71%,0.02%,1.35%,2.22%,0.89%,0.21%
CN1CCC(n2cnc(-c3ccc(F)cc3)c2-c2ccnc(N)n2)CC1,16.4%,2.68%,17.3%,0.5%,9.09%,2.99%,30.7%,0.51%,1.95%,-0.08%
CC(=O)NCc1cccc(C#Cc2cncnc2Nc2ccc(OCc3cccc(F)c3)c(Cl)c2)c1,2.16%,1.12%,1.92%,1.14%,1.95%,1.31%,2.28%,1.14%,2.2%,0.02%
CC1=C(C(=O)Nc2cc(Cl)c3[nH]ncc3c2)C(c2ccc(C(F)(F)F)cc2)CC(=O)N1 (stereo not given),7.46%,4.09%,7.2%,27.6%,67.9%,16.9%,59.7%,44.8%,79.7%,70.7%
CNC(=O)c1cncc(/C=C/c2ccccc2Cl)c1,-1.08%,0.25%,-0.83%,1.15%,2.29%,2.05%,2.68%,1.22%,2.62%,0.5%
Fc1ccc(-c2nn3ccccc3c2-c2ccncc2)cc1,5.87%,3.07%,4.89%,3.89%,5.24%,2.4%,3.57%,1.41%,3.65%,5.05%
COc1ccc2[nH]c3c4[nH]c5ccc(OC)cc5c4c4c(c3c2c1)C(=O)NC4=O,45.9%,5.31%,14.4%,6.13%,35%,69.5%,72.5%,9.07%,46%,1.15%
c1ccc(-c2nc3n(c2-c2ccc4c(c2)OCO4)CCC3)nc1,4.47%,2.58%,5.25%,2.47%,2.75%,1.67%,2.85%,0.87%,3.61%,3.64%
CN1CCC(n2cnc(-c3ccc(F)cc3)c2-c2ccnc(Nc3ccccc3)n2)CC1,46.5%,6.42%,43.5%,1.69%,3.29%,0.99%,5.8%,1.37%,1.71%,-0.46%
CCCN1CCC(c2ccc(Nc3nc(Nc4cc(F)ccc4C(N)=O)c4cc[nH]c4n3)c(OC)c2)CC1,75.7%,13.6%,65.9%,9.75%,46.5%,8.54%,47%,1.4%,4.23%,17.2%
CC(C)(CO)CNC(=O)c1ccc2c(c1)/C(=N/Nc1ccc(S(N)(=O)=O)cc1)C(=O)N2,11.8%,0.07%,9.82%,0.66%,11.8%,2.6%,22%,0.91%,3.07%,0.33%
COC(=O)Nc1nc2ccc(Oc3ccc(NC(=O)Nc4cccc(Cl)c4)cc3)cc2[nH]1,2.04%,0.95%,3.39%,0.03%,-0.55%,0.27%,-0.85%,0.22%,-1.01%,0.69%
N#Cc1c(NC(=O)CN2CCOCC2)sc2c1CCCC2,6.36%,4.08%,6.46%,3.2%,4.74%,2.59%,2.65%,2.18%,3.49%,0.84%
CCCN(CCS(C)(=O)=O)Cc1ccc(-c2ccc3ncnc(Nc4ccc(OCc5cccc(F)c5)c(Cl)c4)c3c2)o1,1.95%,1.29%,2.73%,1.66%,1.47%,0.95%,1.07%,1.89%,1.27%,0.42%
CNC(=O)c1cccc(C#Cc2cncnc2Nc2ccc(OCc3cccc(F)c3)c(Cl)c2)c1,2.02%,0.11%,0.04%,-0.44%,3.3%,0.38%,0.97%,-0.25%,0.9%,-1.85%
Nc1nc(-c2cccc(Cl)c2)c(-c2ccc3ncccc3n2)s1,40.1%,7.77%,33.1%,2.8%,5.63%,1.78%,4.96%,3.46%,5.88%,1.58%
